Results from the supplement of paper PMC11732987, “Enantioselective OTUD7B fragment discovery through chemoproteomics screening and high-throughput optimisation” (Communications Chemistry, 2025).

What was measured:
Experiment in all cases: log2 ratio of Biotin-Ahx-Ub-VS probe labelling (fragment/DMSO); higher = less target engagement (more negative = stronger competition), active = hit call of the paper (q ≤ 0.05, log2 ratio ≤ -1)
Details in all cases: compound concentration: 200 uM; treatment time: 3 h
USP42 = target: T1, USP42 (UniProt Q9H9J4)
T1 sequence (whole entry): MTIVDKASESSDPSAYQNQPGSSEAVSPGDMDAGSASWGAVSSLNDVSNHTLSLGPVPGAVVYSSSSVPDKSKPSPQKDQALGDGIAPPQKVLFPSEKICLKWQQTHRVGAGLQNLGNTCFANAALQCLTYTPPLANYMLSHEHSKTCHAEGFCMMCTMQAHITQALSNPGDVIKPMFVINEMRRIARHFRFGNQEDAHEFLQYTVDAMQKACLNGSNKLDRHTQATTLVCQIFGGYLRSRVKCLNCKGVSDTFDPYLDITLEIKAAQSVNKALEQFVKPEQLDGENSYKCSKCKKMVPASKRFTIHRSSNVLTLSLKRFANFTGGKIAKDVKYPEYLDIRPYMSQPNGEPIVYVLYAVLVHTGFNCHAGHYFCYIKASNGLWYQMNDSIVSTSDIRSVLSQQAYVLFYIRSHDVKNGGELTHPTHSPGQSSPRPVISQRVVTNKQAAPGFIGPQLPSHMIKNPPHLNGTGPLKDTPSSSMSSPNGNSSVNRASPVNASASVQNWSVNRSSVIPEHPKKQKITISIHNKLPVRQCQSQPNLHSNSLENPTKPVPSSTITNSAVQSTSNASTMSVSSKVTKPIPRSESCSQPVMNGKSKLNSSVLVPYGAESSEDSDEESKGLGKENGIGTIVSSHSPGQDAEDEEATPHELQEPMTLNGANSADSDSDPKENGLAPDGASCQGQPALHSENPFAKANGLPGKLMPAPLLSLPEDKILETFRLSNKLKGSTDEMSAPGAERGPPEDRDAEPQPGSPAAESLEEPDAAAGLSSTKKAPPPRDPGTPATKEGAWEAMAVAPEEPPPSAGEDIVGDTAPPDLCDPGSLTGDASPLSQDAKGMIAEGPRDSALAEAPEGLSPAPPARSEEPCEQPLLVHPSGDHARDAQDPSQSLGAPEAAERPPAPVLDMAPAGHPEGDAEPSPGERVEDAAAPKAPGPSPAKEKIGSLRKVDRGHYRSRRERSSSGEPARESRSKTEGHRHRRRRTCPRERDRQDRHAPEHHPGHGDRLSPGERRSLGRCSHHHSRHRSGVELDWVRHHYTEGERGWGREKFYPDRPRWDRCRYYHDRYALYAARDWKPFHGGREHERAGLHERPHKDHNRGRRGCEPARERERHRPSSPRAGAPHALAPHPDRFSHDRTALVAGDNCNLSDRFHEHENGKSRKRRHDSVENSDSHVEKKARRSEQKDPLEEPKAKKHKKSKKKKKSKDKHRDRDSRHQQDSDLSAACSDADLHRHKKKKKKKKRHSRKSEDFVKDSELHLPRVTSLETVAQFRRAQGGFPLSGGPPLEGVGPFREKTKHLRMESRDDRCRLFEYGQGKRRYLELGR
Procedure, shortened: (§1)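 HEK293T lysate (495 µg per sample, in Tris/CHAPS/IGEPAL buffer with protease inhibitors) was exposed in triplicate for 3 h to fragment at 200 µM or to vehicle, then to Biotin-Ahx-Ub-VS at 0.5 µM final for 1 h. Labelled DUBs were enriched on NeutrAvidin, digested with LysC and trypsin, and analysed by diaPASEF LC-MS/MS. Spectronaut label-free quantities were normalised to the global median, and values are average log2 ratios of fragment over vehicle from an unpaired t-test. Only proteins with ≥2 unique peptides were used.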

USP46 = USP46 (UniProt P62068)
Procedure, shortened: as §1

USP47 = target: T2, USP47 (UniProt Q96K76)
T2 sequence (whole entry): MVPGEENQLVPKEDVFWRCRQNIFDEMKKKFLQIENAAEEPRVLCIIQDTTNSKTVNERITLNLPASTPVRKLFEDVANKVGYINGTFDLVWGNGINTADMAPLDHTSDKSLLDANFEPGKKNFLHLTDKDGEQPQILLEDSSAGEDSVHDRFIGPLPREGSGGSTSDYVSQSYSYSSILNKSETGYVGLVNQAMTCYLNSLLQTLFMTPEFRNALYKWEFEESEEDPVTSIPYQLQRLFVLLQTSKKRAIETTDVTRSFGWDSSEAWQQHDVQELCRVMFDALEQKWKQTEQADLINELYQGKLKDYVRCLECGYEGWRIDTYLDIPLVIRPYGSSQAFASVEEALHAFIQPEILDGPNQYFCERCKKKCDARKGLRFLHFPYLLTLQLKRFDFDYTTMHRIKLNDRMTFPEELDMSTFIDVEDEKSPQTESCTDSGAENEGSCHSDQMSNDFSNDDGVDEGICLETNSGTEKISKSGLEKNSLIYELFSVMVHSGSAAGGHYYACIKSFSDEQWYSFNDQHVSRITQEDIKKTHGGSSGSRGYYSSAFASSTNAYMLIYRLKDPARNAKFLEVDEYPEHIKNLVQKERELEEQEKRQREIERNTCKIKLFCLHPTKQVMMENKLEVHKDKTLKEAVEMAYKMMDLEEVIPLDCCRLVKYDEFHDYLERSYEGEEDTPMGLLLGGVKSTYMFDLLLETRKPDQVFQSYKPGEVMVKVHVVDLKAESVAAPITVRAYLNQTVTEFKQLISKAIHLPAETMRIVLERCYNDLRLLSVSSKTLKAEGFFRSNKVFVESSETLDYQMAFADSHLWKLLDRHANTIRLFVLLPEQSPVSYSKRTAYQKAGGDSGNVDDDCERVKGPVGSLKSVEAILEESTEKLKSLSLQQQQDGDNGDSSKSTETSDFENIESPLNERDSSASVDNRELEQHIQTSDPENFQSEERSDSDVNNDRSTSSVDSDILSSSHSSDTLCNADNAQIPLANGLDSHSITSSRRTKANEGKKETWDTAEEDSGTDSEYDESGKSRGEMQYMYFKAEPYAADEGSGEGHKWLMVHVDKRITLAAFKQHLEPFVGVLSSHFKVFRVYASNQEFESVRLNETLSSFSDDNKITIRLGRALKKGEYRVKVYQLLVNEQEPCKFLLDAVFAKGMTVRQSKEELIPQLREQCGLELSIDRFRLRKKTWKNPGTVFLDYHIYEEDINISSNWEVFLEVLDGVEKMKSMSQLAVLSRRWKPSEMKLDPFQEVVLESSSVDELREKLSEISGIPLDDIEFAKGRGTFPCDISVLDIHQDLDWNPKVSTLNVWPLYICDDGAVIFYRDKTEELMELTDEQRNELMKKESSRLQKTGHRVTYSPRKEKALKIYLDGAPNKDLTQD
Procedure, shortened: as §1

USP48 = target: T3, USP48 (UniProt Q86UV5)
T3 sequence (whole entry): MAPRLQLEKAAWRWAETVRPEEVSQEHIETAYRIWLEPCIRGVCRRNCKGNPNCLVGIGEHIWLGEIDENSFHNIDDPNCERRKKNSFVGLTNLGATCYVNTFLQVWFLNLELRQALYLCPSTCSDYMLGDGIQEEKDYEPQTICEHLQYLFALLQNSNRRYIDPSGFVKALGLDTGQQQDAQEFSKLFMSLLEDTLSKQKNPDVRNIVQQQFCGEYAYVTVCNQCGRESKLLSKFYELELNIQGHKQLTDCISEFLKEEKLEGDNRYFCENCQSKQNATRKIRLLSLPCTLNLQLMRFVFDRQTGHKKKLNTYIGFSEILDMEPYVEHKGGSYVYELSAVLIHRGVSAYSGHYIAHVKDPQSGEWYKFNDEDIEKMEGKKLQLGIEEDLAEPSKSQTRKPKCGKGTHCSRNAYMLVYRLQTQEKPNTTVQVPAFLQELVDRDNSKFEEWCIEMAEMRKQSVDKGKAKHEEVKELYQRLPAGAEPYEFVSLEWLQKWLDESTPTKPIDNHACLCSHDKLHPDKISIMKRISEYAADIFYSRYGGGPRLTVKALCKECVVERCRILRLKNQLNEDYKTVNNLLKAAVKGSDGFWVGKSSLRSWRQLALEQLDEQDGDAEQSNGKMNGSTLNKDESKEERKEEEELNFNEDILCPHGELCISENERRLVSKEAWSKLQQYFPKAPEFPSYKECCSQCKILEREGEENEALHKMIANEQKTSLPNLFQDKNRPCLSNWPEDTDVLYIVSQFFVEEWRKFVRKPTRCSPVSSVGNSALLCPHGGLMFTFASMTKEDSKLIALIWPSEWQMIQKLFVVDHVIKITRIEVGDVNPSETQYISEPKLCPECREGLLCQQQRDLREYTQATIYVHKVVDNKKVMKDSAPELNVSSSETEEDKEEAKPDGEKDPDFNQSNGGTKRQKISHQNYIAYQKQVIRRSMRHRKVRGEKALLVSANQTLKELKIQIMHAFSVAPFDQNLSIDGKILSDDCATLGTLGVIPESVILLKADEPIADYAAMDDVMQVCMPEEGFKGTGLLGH
Procedure, shortened: as §1

USP5 = target: T4, USP5 (UniProt P45974)
T4 sequence (whole entry): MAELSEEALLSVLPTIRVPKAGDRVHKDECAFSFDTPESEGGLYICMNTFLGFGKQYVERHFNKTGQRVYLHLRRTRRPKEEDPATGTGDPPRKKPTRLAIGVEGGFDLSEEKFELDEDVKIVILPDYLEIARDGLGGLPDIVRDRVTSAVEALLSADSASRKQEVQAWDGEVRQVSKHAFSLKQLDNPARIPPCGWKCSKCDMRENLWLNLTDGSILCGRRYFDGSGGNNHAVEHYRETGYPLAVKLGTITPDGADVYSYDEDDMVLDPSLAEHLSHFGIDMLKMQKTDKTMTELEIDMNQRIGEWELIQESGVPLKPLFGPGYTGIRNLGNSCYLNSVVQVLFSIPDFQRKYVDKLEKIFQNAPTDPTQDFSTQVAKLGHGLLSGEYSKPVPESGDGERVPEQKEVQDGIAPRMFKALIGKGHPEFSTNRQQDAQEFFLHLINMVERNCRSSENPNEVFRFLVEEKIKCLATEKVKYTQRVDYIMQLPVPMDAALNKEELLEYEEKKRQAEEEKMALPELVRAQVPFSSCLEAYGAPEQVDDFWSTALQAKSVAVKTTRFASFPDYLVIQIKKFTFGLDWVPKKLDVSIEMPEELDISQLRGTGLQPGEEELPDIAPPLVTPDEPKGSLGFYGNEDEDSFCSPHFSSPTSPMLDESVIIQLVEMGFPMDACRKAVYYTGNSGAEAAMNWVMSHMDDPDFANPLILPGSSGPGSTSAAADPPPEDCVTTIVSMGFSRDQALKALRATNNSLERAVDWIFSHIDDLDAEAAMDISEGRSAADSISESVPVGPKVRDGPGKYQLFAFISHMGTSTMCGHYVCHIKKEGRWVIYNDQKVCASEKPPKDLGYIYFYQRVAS
Procedure, shortened: as §1

USP54 = USP54 (UniProt Q70EL1)
Procedure, shortened: as §1

USP7 = USP7 (UniProt Q93009)
Procedure, shortened: as §1

USP8 = target: T5, USP8 (UniProt P40818)
T5 sequence (whole entry): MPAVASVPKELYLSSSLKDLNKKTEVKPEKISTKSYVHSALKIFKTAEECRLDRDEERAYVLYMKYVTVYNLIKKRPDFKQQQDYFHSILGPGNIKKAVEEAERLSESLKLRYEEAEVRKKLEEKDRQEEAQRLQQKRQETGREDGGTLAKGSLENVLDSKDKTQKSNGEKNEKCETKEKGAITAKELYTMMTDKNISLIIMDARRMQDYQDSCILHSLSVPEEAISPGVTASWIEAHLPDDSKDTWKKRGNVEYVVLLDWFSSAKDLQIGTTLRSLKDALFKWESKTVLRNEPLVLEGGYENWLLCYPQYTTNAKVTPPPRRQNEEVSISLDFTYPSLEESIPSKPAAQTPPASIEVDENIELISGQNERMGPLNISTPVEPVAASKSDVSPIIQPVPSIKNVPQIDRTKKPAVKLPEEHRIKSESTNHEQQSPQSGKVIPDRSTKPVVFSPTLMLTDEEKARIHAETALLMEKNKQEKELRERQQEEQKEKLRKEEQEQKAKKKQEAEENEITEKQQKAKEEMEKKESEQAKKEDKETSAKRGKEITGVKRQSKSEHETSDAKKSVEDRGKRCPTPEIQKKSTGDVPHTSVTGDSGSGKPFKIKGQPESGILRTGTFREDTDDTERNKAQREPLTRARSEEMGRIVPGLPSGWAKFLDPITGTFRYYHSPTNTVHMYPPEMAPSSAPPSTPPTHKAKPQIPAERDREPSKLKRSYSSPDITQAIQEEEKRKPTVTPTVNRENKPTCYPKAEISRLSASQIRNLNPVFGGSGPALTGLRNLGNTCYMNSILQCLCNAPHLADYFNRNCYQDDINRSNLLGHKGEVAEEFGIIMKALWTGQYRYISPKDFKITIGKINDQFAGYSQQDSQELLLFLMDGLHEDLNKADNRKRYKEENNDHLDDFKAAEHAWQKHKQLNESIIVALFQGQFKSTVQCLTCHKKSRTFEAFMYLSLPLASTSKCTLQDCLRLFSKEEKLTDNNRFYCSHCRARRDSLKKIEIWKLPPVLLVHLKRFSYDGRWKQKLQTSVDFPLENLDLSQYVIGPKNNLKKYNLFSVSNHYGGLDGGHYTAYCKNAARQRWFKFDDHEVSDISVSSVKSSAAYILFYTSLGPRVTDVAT
Procedure, shortened: as §1

Measured: log2 ratio of Biotin-Ahx-Ub-VS probe labelling

Chain of USP46 (P62068 whole entry): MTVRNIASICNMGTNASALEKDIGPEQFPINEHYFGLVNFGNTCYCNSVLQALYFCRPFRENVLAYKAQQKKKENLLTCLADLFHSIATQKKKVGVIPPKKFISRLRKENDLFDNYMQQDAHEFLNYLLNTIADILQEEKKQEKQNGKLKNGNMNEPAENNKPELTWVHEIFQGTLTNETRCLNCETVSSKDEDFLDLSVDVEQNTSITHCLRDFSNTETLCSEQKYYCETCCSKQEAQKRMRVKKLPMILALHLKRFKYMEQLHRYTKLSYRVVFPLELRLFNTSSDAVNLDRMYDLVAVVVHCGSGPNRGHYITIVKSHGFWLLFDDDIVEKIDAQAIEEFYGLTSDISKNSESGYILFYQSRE
Chain of USP7 (Q93009 whole entry, looked up): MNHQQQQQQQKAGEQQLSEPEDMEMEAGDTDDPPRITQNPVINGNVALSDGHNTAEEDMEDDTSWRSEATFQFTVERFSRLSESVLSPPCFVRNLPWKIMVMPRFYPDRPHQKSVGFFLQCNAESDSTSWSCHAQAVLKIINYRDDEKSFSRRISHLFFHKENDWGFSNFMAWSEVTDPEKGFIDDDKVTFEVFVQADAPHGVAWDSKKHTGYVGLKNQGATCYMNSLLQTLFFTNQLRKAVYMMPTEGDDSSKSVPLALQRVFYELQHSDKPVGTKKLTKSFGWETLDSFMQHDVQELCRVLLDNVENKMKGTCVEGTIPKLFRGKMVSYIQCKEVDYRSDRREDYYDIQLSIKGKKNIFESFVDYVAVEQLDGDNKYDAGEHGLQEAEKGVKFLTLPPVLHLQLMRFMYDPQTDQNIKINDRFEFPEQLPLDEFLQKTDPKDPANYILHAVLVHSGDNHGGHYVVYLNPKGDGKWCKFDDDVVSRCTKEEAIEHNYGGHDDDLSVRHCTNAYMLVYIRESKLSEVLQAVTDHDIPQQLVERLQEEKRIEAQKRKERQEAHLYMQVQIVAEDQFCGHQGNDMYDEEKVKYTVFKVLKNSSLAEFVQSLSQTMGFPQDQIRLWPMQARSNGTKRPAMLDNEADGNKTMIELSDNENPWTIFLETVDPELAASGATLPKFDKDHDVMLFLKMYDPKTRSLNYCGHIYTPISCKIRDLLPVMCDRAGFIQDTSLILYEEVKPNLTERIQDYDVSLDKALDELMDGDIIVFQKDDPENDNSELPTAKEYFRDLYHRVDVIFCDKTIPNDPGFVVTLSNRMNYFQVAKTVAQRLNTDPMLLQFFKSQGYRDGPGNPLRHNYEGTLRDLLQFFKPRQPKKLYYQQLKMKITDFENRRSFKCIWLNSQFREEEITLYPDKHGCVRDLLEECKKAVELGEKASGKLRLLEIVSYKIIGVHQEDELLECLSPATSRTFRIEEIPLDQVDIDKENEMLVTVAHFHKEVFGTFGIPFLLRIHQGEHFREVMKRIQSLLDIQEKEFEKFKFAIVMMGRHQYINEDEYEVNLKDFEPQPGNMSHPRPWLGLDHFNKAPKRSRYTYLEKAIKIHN
Chain of USP54 (Q70EL1 whole entry): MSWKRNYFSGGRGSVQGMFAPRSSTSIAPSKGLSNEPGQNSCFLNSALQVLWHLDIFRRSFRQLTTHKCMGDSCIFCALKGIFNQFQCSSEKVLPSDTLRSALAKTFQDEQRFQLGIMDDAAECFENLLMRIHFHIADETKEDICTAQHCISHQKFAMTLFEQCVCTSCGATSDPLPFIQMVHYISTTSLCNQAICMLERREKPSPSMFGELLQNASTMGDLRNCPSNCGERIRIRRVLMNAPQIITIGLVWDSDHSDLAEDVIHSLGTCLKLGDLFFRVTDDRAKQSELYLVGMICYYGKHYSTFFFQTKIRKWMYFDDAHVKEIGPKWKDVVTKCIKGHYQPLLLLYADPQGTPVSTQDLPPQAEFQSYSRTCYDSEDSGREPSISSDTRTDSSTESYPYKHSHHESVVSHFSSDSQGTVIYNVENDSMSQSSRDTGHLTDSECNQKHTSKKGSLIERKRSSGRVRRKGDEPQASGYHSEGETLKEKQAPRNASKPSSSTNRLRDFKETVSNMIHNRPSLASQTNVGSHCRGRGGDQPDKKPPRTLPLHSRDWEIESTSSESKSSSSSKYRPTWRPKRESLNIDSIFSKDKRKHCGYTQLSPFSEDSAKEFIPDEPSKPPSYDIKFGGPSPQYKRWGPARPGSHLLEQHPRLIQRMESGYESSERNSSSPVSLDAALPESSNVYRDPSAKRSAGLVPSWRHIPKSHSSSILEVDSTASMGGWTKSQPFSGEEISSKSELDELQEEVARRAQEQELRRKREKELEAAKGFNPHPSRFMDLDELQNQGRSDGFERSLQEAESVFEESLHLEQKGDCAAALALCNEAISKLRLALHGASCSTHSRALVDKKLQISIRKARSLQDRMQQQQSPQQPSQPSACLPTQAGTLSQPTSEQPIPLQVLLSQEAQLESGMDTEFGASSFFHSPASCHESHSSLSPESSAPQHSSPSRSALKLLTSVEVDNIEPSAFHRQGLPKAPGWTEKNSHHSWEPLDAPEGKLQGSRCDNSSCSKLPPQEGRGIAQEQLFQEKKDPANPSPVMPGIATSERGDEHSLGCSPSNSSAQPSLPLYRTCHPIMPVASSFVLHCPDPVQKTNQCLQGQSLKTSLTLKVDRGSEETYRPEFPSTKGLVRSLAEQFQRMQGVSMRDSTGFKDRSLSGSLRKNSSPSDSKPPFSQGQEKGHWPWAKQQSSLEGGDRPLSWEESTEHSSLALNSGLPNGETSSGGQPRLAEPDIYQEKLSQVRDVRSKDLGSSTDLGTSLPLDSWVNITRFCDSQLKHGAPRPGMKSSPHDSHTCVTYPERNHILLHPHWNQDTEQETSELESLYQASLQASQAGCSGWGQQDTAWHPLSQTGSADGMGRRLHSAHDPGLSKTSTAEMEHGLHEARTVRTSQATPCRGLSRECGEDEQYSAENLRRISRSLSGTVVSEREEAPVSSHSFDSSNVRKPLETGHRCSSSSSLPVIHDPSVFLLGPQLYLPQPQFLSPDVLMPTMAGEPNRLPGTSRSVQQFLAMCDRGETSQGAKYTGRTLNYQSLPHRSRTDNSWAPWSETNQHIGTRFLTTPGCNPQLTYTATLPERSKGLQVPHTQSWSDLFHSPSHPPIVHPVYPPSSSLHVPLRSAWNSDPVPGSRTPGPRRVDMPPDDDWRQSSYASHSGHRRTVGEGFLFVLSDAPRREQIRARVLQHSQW

N#Cc1ccccc1N1CCN(C(=O)CCl)CC1
active: USP7 -1.73
inactive: USP42 0.456 | USP46 -0.871 | USP47 -0.514 | USP48 -1.04 | USP5 -0.123 | USP54 1.03 | USP8 -0.729
